Screen size: about 350,000 compounds; about 31,000 (8.9%) were called active. Where a call stands in place of a potency, no number is given. Roughly 15% stayed inconclusive and do not appear here. The sample holds actives, similar compounds and a random draw of the others, so the mix is not that of the screen. A number with no mark means an inactive call. Calls follow the shape of the dose curve; as a rule, active = well fitted inhibition curve with a large enough effect; inconclusive = small, poorly fitted or top-dose-only effect; inactive = no such curve, though single readings can be large or run the other way.

The source of these data is PubChem BioAssay AID504332 (National Center for Advancing Translational Sciences (NCATS), 2011).
Potency is read from the fitted curve at half-maximal effect.

This experiment deals with Histone-lysine N-methyltransferase EHMT2 (Homo sapiens) (UniProt Q96KQ7). The experiment is described as follows: qHTS Assay for Inhibitors of Histone Lysine Methyltransferase G9a. Also: nearly all actives have a fitted effect of over 75% in size. The note with it: G9a H3K9 monomethylation, AlphaScreen, 2 h; series mostly up to 59 µM. From the text: Methylated lysines, on the N-terminal tails of histone proteins serve as epigenetic markers to recruit factors that can then modify local chromatin structure to lead to functional consequences. G9a and other members of the SUV39 family of the SET domain-containing superfamily of histone lysine methyltransferases (HMT) have been identified to specifically methylate Lys9 of histone H3 (H3K9). G9a catalyzes the mono- and di-methylation of H3K9 in mammalian euchromatic regions, where the resulting H3K9me2 is indicative of transcriptional repression. […] The inhibition of G9a will result in transcriptional activation and work synergistically with DNA methyltransferase and histone deacetylase inhibitors, to kill cancer cells. This qHTS assay for identification of G9a inhibitors is a chemiluminescence based AlphaScreen (PerkinElmer). Methylation of biotinylated-histone peptide is measured through specific antibody-based detection, in conjunction with streptavidin-coated donor and anti-IgG antibody-coated acceptor beads. The method is particularly well suited for detection of inhibitors acting by the desired histone peptide competitive mechanism and is applicable to testing other HMTs. Although AlphaScreen has significant advantages with its utility in a variety of epigenetic target assays, the primary screening data provided in this deposition should be used with caution due to the prevalence of screening artifacts. An AlphaScreen counterscreen is highly recommended to be run against any putative actives to eliminate non specific artifacts. Alternatively, one can use other AlphaScreen assays in PubChem to filter out promiscuous hits. Quinn et al. A chemiluminescence-based method for identification of histone lysine methyltransferase inhibitors. Mol Biosyst 6(5): 782-8. 2010. PMID: 20567762 [2] Baell,Holloway. New substructure filters for removal of pan assay interference compounds (PAINS) from screening libraries and for their exclusion in bioassays. J Med Chem. 53(7):2719-40. 2010. PMID: 20131845 NIH Molecular Libraries Probe Production Network [MLPCN] NIH Chemical Genomics Center [NCGC] Structural Genomics Consortium (SGC) NIH Grant: 5U54 MH084681-02
Sequence of Histone-lysine N-methyltransferase EHMT2 (Homo sapiens) (Q96KQ7 913-1193 limits assumed): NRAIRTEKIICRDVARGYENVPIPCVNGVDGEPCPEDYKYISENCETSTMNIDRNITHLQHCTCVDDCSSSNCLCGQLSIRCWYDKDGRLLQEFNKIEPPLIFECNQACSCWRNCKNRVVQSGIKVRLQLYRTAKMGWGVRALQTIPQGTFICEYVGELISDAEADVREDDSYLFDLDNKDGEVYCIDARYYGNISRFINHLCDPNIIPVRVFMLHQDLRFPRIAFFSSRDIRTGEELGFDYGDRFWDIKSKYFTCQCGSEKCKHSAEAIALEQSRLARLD
To each well of a 1,536w plate, 2ul of HMT enzyme (final 20nM) were added, using a nanoliter dispenser. The G9a- and GLP-inhibitor BIX-01294 (CID: 25150857) are used as an intraplate control, with a 16-point titration in duplicate. A Kalypsys pin-tool transferred 23nl of library compound solution in DMSO to each well. Following a 15 min incubation of enzyme with compounds at room temperature, 1ul mixture of b-H3K9 peptide substrate (final 500nM) and SAM cofactor (final 20uM) were added. Reactions were allowed to proceed at room temperature for 2 hours. Methylated b-H3K9 peptide product was detected with 0.5 ug/mL rabbit polyclonal anti-monomethyl histone H3K9 antibody (Abcam Inc., Cambridge, MA) and 20 ug/mL each streptavidin-coated donor and anti-rabbit IgG acceptor AlphaScreen beads. Antibody and beads were added in a 1ul dispense, for a final volume of 4ul, and plates were incubated, protected from the light, for 10 min at room temperature. Microplates were then read on an EnVision multilabel plate reader using the 1,536 plate HTS AlphaScreen aperture (excitation time 80 ms, measurement time 240 ms).
In general terms: Quantitative high-throughput screening tests each substance at several concentrations.
For the molecule `O=C(CCSCc1ccccc1F)N1CCN(c2ccc(Cl)cc2)CC1`, the Potency result is “inactive”.

Consider `COc1ccc(NC(=O)CSc2nnc(-c3nnn(-c4ccc(F)cc4)c3C)o2)cc1`, for which the Potency entry was “inactive”.

With `CCN(CC(=O)Nc1cc(Cl)ccc1C)C(=O)CSCc1ccccc1`, the activity, negative = inhibition is -2.77% [at 102 µM].

`Cn1nc(-c2ccccc2)c2cc([N+](=O)[O-])ccc21`: the Potency result was “inactive”.

`CN(CC(=O)Nc1ccc(Cl)cc1)C(=O)CNC(=O)c1ccc2ccccc2c1`: the Potency result is “inactive”.

For the molecule `COc1ccc(Cc2nnc(SCC(=O)Nc3ccc(C)c(C)c3)o2)cc1OC`, the Potency result was “inactive”.

On to `O=C1COc2ccc(S(=O)(=O)NCCc3ccc(Cl)cc3)cc2N1`, for which the Potency result is “inactive”.

With `Cc1ccc2nc(S(=O)(=O)O)[nH]c2c1`, the Potency is 89.1 µM (active).

As to `Cc1ccccc1CNC(=O)c1ccc(NC(=O)N2CCCCc3ccccc32)cc1`, the Potency result was “inactive”.

Take `O=C(CSc1ccc(-c2ccc(-n3cccn3)cc2)nn1)Nc1ccc([N+](=O)[O-])cc1`: the Potency is 15.8 µM (active).

For the molecule `O=C(CN1CCN(Cc2ccc(Cl)cc2)C1=O)NCc1ccc(F)cc1`, the Potency result is “inactive”.

For the molecule `COc1ccc(-c2nc3sc(CCNC(=O)C(C)(C)C)c(C)n3n2)cc1`, the Potency entry is “inactive”.

Turning to `Cc1ccc2nc(/C(C#N)=C/c3ccccc3F)[nH]c2c1`, the Potency result was “inactive”.

`CCn1c(SCC(=O)N/N=C/C=C/c2ccccc2[N+](=O)[O-])nnc1-c1ccccc1`: the Potency is 39.8 µM (active).

Consider `O=C(Nc1ccccc1N1CCCC1)c1ccc2ccccc2c1`, for which the Potency is 44.7 µM (active).

On to `CS(=O)(=O)N(CC(=O)Nc1ccc(F)cc1F)c1cccc([N+](=O)[O-])c1`, for which the Potency entry is “inactive”.

Turning to `CCCNC(=O)C1CCC(Cn2c(=O)c3sccc3n(Cc3ccccc3F)c2=O)CC1` (stereo not drawn), the Potency result is “inactive”.

As for `CC(C)=C(NC(=O)c1ccco1)C(=O)NCCc1nc2ccccc2[nH]1`, the activity, negative = inhibition is 6.16% [at 2.33 µM].

Consider `Cc1cc(C)cc(OCC(=O)NC(C)c2ccccc2)c1` (stereo not drawn), for which the Potency is 79.4 µM (active).

As to `Cc1ccc(OCCSc2nc(-c3cccs3)nc3cc(=O)[nH]n23)cc1Cl`, the Potency result was “inactive”.

In the case of `O=S(=O)(c1ccccc1)N1CN(Cc2ccc(F)cc2)c2nc3ccccc3nc21`, the activity, negative = inhibition was -47.7% [at 102 µM].

As to `Clc1ccc(C(Cn2ccnc2)OCc2ccsc2Cl)c(Cl)c1` (stereo not drawn), the activity, negative = inhibition was -28.9% [at 12.7 µM].

Regarding `Cc1nn2c3ccccc3nc2n(C)c1=O`, the Potency result is “inactive”.

Turning to `O=C(c1ccc(OC2CCN(C/C=C/c3ccc(F)cc3)CC2)cc1)N1CCCCC1`, the activity, negative = inhibition is 4.87% [at 102 µM].

Take `Cc1ccc(-c2nc(C)sc2CC(=O)O)cc1`: the Potency entry was “inactive”.

As to `COc1ccccc1N1CCN(S(=O)(=O)CCNC(=O)COc2ccc(F)cc2)CC1`, the Potency entry was “inactive”.

In the case of `N#CC1(NC(=O)COC(=O)CCN=C2NS(=O)(=O)c3ccccc32)CCCCC1`, the Potency is 79.4 µM (active).

With `C=CCOc1ccc(C(=O)Nc2ccccc2C(=O)N2CCCC2)cc1`, the Potency entry was “inactive”.

Regarding `Oc1ccc(N2CCN(C(=S)NCc3ccccc3)CC2)cc1`, the Potency was 10 µM (active).

Consider `CC(=O)c1sc(NC(=O)CCN2C(=O)C3CC=CCC3C2=O)nc1-c1ccccc1` (stereo not drawn), for which the activity, negative = inhibition is -8.89% [at 2.33 µM].

For `Cc1cc(C(F)(F)F)n2ncc(-c3ccccc3)c2n1`, the Potency entry was “inactive”.

Regarding `O=C(NCCCN1CCCC1=O)c1cccc(S(=O)(=O)NCc2ccccc2)c1`, the Potency entry was “inactive”.

Take `CC1CCN(C(=O)COC(=O)c2cc(=O)[nH]c3ccccc23)CC1`: the activity, negative = inhibition is -8.14% [at 12.7 µM].

In the case of `CN(c1ccccc1)S(=O)(=O)c1ccc(C(=O)NCCc2ccccc2)cc1`, the Potency result is “inactive”.

Regarding `CC(C)(C)N(CC#CCC(O)(c1ccccc1)C1CCCC1)CCO` (stereo not drawn), the Potency was 10 µM (active).

`CCN1CCc2nc3sc(C(=O)Nc4ccccc4OC(F)(F)F)c(N)c3cc2C1`: the Potency is 14.1 µM (active).

Consider `COc1ccc(/C=C/C(=O)NC(=S)N2CCCC(C(N)=O)C2)cc1` (stereo not drawn), for which the Potency is 79.4 µM (active).

Take `CCOc1ccc(-c2cc3nc(C4CCN(C(=O)OC(C)(C)C)CC4)c(C(=O)Nc4ccc(C(=O)OC)cc4)cn3n2)cc1`: the Potency result is “inactive”.

In the case of `CC1CCC2(CC1)N=C(c1ccccc1)C(=O)N2CC(=O)Nc1ccc(F)c(Cl)c1` (stereo not drawn), the Potency entry was “inactive”.

With `Cc1ccc(C(C)(C)C)c(OCCCCN2CCCC2)c1`, the Potency was 8.91 µM (active).

Consider `O=C(CSc1nnc(-c2cccnc2)n1CCc1ccccc1)NCc1ccccc1`, for which the Potency result is “inactive”.

Regarding `CCC(C)C(=O)Nc1ccccc1N1CCN(c2ccc(F)cc2)CC1` (stereo not drawn), the Potency entry is “inactive”.

Regarding `CCc1ccc(NC(=O)CN2C(=O)CCSc3ccc(S(=O)(=O)N4CCCC4)cc32)cc1`, the Potency result was “inactive”.

As to `CC(C)c1ccc(NC(=O)Cn2nnc(C(=O)NCCc3ccccc3)c2N)cc1`, the Potency result is “inactive”.

With `CCOC(=O)N1CCc2c(sc3c2c(=O)n(Cc2ccccc2)c(=O)n3CC(=O)Nc2cccc(C)c2)C1`, the Potency entry is “inactive”.

With `CCN(C(=O)CSc1ncnc2c1cnn2-c1ccccc1)C1CCS(=O)(=O)C1` (stereo not drawn), the activity, negative = inhibition was 7.57% [at 0.501 µM].

As for `Nc1nc(-c2ccccc2)cc(-c2ccccc2)n1`, the activity, negative = inhibition was 3.85% [at 102 µM].

Turning to `CCOc1cc(-c2noc(CCCC(=O)NC3CCCCC3)n2)ccc1OC`, the Potency result was “inactive”.
